# Measurements: PubChem BioAssay (NCI)
# Compounds without any hit were thinned out: in the full panel of roughly 79,000, 15% have a hit. The source made the active and inactive calls. No stated cut-off is given here; in the data, active means growth inhibition above about 70%; inactive means the rest.
# Assay: NCI Yeast Anticancer Drug Screen. Data for the cln2 rad14 strain (AID 165);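 further: 0% = growth equal to vehicle treated cultures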
# Settings: S. cerevisiae cln2 rad14 strain, at 50.0 µM, stronger effect = higher value
# Outline: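 Yeast strain cln2 rad14, bearing defects in cell cycle control and DNA repair, serves as the test system; values reflect growth inhibition compared with vehicle.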
row,SMILES,growth inhibition
1,O=C(NCCNc1ccccc1)C12CC3CC(CC(C3)C1)C2,-2.4% (inactive)
2,COc1ccc2c(c1)OCCN(C)OC2c1ccccc1 (stereo not given),0.5% (inactive)
3,CN=C(NN)NS(=O)(=O)c1cc(C)c(Cl)cc1S,-10.9% (inactive)
4,COC(=O)[C@H](Cc1ccc(OC(C)(C)C)cc1)N[C@H](C)C(=O)N[C@@H](Cc1ccccc1)C(=O)OCc1ccccc1,67% (inactive)
5,O=C(O)c1ccccc1C(=O)Cc1ccccc1,-16% (inactive)
6,Oc1ccc2cccc(O)c2c1,19.9% (inactive)
7,O=C(Cc1ccccc1)c1ccc(N2CCOCC2)cc1,13.2% (inactive)
8,NCC(=O)Nc1ccc(Cl)cc1C(=O)c1ccc[nH]1,-42.4% (inactive)
9,CS(=O)(=O)C(CCC(=O)C(c1ccccc1)c1ccccc1)C(=O)c1ccccc1 (stereo not given),-39.5% (inactive)
10,COC(=O)C1CC(=O)CCC1c1ccccc1 (stereo not given),-6.45% (inactive)
11,CCCCCCCCCCCCCCCCc1ccc(CCCC(=O)O)cc1,5.45% (inactive)
12,c1ccc2c(CN3CCN(Cc4c[nH]c5ccccc45)CC3)c[nH]c2c1,-13.8% (inactive)
13,Cc1cc(=O)n(Cc2ccco2)c(=S)[nH]1,0.75% (inactive)
14,CC(=O)Oc1ccc(OC(C)=O)c(C(=O)O)c1,-39.3% (inactive)
15,O=C(O)CS/C(=N\S(=O)(=O)c1ccccc1)Nc1cccc(Cl)c1,12% (inactive)
16,O=C(NCc1ccccn1)c1ccccc1,-18.9% (inactive)
17,CCC(Cc1cnc2nc(N)nc(N)c2n1)c1ccc(C(=O)NC(CCC(=O)O)C(=O)O)cc1 (stereo not given),-12.2% (inactive)
18,NC(C(=O)O)c1ccccc1 (stereo not given),-1.9% (inactive)
19,CCOc1ccccc1C(=O)Oc1ccc(C)cc1,-3.85% (inactive)
20,COC(=O)C1=C(O)/C(=C\c2ccccc2)NC1=O,-40.4% (inactive)

row,SMILES,growth inhibition
1,O=C(CN1CCN(Cc2ccccc2)CC1)N1CCCn2c1nc1ccccc1c2=O,7.6% (inactive)
2,CCc1ccc(C(O)C(=O)O)cc1 (stereo not given),3.85% (inactive)
3,CSc1nc2c(nc(N)n2C2OC(CO)C(O)C(O)C2O)c(=O)[nH]1 (stereo not given),-1.2% (inactive)
4,O=C(O)c1cscn1.O=C(O)c1cscn1.[I][Pt][I],-17.1% (inactive)
5,CCOC(=O)NN(C(=O)OCC)C(C(=O)C1CCCCC1)N(NC(=O)OCC)C(=O)OCC,11.2% (inactive)
6,c1ccc(N=C(Nc2ccccc2)N2CCCC2)cc1,5.7% (inactive)
7,Nc1nc(C(F)(F)F)nc(N)c1N,3.2% (inactive)
8,O=C(CCCCc1ccccc1)NO,15.8% (inactive)
9,CCCC(C)OS(=O)(=O)c1ccc(C)cc1 (stereo not given),-36.5% (inactive)
10,CC(C)(N)COCOCC(C)(C)N,2.4% (inactive)
11,CN1CCC(CNc2ccccc2)CC1,-20.5% (inactive)
12,NC(=S)n1nc(-c2ccccc2)c(N=Nc2cccc([N+](=O)[O-])c2)c1-c1ccccc1,19.6% (inactive)
13,CCC1(CC)NC(=S)NC1=S,10% (inactive)
14,CCOC1C=CCCO1 (stereo not given),-6.55% (inactive)
15,COc1cc2c(c3c1/c(=N\N=c1/c4ccccc4n(C)c4c5c(cc(OC)c14)OC(C)(C)C=C5)c1ccccc1n3C)C=CC(C)(C)O2,48% (inactive)
16,Cn1nc2c(c1-c1ccncc1)CCc1ccccc1-2,-3.55% (inactive)
17,CCOC(=O)/C=C/c1ccc([N+](=O)[O-])cc1,2.55% (inactive)
18,CCCCCCCCCCCCCC(=O)OCC1OC(n2cc(F)c(=O)[nH]c2=O)C(N)C(OC(=O)CCCCCCCCCCCCC)C1O (stereo not given),35.3% (inactive)
19,CCNC(=O)CCC(NS(=O)(=O)c1ccc(NC(=O)c2ccc(Cl)cc2)cc1)C(=O)O (stereo not given),-4.6% (inactive)
20,CC1CP(=O)(Cc2ccccc2)C(C)(c2ccccc2)C1=O (stereo not given),-4.2% (inactive)

# Assay: NCI Yeast Anticancer Drug Screen. Data for the bub3 strain (AID 167)
# Settings: S. cerevisiae bub3 mutant strain, at 50.0 µM, stronger effect = higher value
# Outline: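 Growth of a checkpoint-deficient yeast mutant is measured after compound exposure. Values represent inhibition relative to vehicle.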
row,SMILES,growth inhibition
1,O=C(NCCNc1ccccc1)C12CC3CC(CC(C3)C1)C2,19.1% (inactive)
2,COc1ccc2c(c1)OCCN(C)OC2c1ccccc1 (stereo not given),11.1% (inactive)
3,CN=C(NN)NS(=O)(=O)c1cc(C)c(Cl)cc1S,3.4% (inactive)
4,COC(=O)[C@H](Cc1ccc(OC(C)(C)C)cc1)N[C@H](C)C(=O)N[C@@H](Cc1ccccc1)C(=O)OCc1ccccc1,62.4% (inactive)
5,O=C(O)c1ccccc1C(=O)Cc1ccccc1,-29.6% (inactive)
6,Oc1ccc2cccc(O)c2c1,12% (inactive)
7,O=C(Cc1ccccc1)c1ccc(N2CCOCC2)cc1,26.1% (inactive)
8,NCC(=O)Nc1ccc(Cl)cc1C(=O)c1ccc[nH]1,-53.5% (inactive)
9,CS(=O)(=O)C(CCC(=O)C(c1ccccc1)c1ccccc1)C(=O)c1ccccc1 (stereo not given),-1.55% (inactive)
10,COC(=O)C1CC(=O)CCC1c1ccccc1 (stereo not given),-7.55% (inactive)
11,CCCCCCCCCCCCCCCCc1ccc(CCCC(=O)O)cc1,-17.3% (inactive)
12,c1ccc2c(CN3CCN(Cc4c[nH]c5ccccc45)CC3)c[nH]c2c1,-2.8% (inactive)
13,Cc1cc(=O)n(Cc2ccco2)c(=S)[nH]1,-0.9% (inactive)
14,CC(=O)Oc1ccc(OC(C)=O)c(C(=O)O)c1,-2.3% (inactive)
15,O=C(O)CS/C(=N\S(=O)(=O)c1ccccc1)Nc1cccc(Cl)c1,5.45% (inactive)
16,O=C(NCc1ccccn1)c1ccccc1,17.1% (inactive)
17,CCC(Cc1cnc2nc(N)nc(N)c2n1)c1ccc(C(=O)NC(CCC(=O)O)C(=O)O)cc1 (stereo not given),-22.8% (inactive)
18,NC(C(=O)O)c1ccccc1 (stereo not given),-10.7% (inactive)
19,CCOc1ccccc1C(=O)Oc1ccc(C)cc1,-5.5% (inactive)
20,COC(=O)C1=C(O)/C(=C\c2ccccc2)NC1=O,-17.8% (inactive)

row,SMILES,growth inhibition
1,O=C(CN1CCN(Cc2ccccc2)CC1)N1CCCn2c1nc1ccccc1c2=O,11.9% (inactive)
2,CCc1ccc(C(O)C(=O)O)cc1 (stereo not given),-2.7% (inactive)
3,CSc1nc2c(nc(N)n2C2OC(CO)C(O)C(O)C2O)c(=O)[nH]1 (stereo not given),-6.2% (inactive)
4,O=C(O)c1cscn1.O=C(O)c1cscn1.[I][Pt][I],0.9% (inactive)
5,CCOC(=O)NN(C(=O)OCC)C(C(=O)C1CCCCC1)N(NC(=O)OCC)C(=O)OCC,-3.55% (inactive)
6,c1ccc(N=C(Nc2ccccc2)N2CCCC2)cc1,-19.8% (inactive)
7,Nc1nc(C(F)(F)F)nc(N)c1N,-5.95% (inactive)
8,O=C(CCCCc1ccccc1)NO,-5.5% (inactive)
9,CCCC(C)OS(=O)(=O)c1ccc(C)cc1 (stereo not given),8.85% (inactive)
10,CC(C)(N)COCOCC(C)(C)N,5.8% (inactive)
11,CN1CCC(CNc2ccccc2)CC1,14.5% (inactive)
12,NC(=S)n1nc(-c2ccccc2)c(N=Nc2cccc([N+](=O)[O-])c2)c1-c1ccccc1,0.1% (inactive)
13,CCC1(CC)NC(=S)NC1=S,16.4% (inactive)
14,CCOC1C=CCCO1 (stereo not given),-7.2% (inactive)
15,COc1cc2c(c3c1/c(=N\N=c1/c4ccccc4n(C)c4c5c(cc(OC)c14)OC(C)(C)C=C5)c1ccccc1n3C)C=CC(C)(C)O2,36.9% (inactive)
16,Cn1nc2c(c1-c1ccncc1)CCc1ccccc1-2,66.1% (inactive)
17,CCOC(=O)/C=C/c1ccc([N+](=O)[O-])cc1,-1.9% (inactive)
18,CCCCCCCCCCCCCC(=O)OCC1OC(n2cc(F)c(=O)[nH]c2=O)C(N)C(OC(=O)CCCCCCCCCCCCC)C1O (stereo not given),11.6% (inactive)
19,CCNC(=O)CCC(NS(=O)(=O)c1ccc(NC(=O)c2ccc(Cl)cc2)cc1)C(=O)O (stereo not given),0.1% (inactive)
20,CC1CP(=O)(Cc2ccccc2)C(C)(c2ccccc2)C1=O (stereo not given),40.2% (inactive)
